High-throughput results (PubChem BioAssay)
FBPA coupling cs: qHTS Assay for Inhibitors of Fructose-1,6-bisphosphate Aldolase from Giardia Lamblia: Coupling assay counterscreen; AID 2472, 2010; coupling enzyme system counterscreen, AmpLite Red fluorescence; activity change, negative = inhibition, % at 58.2 µM, hits read low; actives 0.67% (n = 290,000); in the data active = activity change below about -30%
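Counterscreen of the coupled detection system alone, without aldolase: glyceraldehyde-3-phosphate coupling enzymes plus AmpLite Red readout. Compounds at 57.5 uM final, 10 min RT preincubation, 20 min RT reaction, fluorescence 525/598 nm.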
GoLoco inh red: qHTS Assay for Inhibitors of RGS12 GoLoco Motif Activity (Red Fluorophore). Gai1:RGS12 GoLoco peptide FP, rhodamine, 10 min. Potency, µM (titrated, usually from 61.6 µM), hits mostly inhibitors. actives 0.44% (n = 230,000). Guanine nucleotide-binding protein G(i) subunit alpha-1 (Homo sapiens), P63096; active = well fitted inhibition curve with a large enough effect, not every such curve was filed as active; inactive = no such curve, though single readings can be large or run the other way; note: nearly all actives have a fitted effect of over 30% in size
Sfp inh: qHTS Assay for Inhibitors of Bacillus subtilis Sfp phosphopantetheinyl transferase (PPTase); actives 3.5% (n = 310,000); Biochemical Sfp PPTase activity, qHTS; AID 1490, 2009; Potency, µM, actives largely listed as inhibitors; 4'-phosphopantetheinyl transferase ffp (Bacillus subtilis), Q9F4F7; active = well fitted curve in the direction sought with a large enough effect; inconclusive = small, poorly fitted or top-dose-only effect, or another doubt; inactive = no such curve, though single readings can be large; an effect the other way counts as inactive or inconclusive;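 note: the enzyme is Sfp with the accession as filed and its product quenches rhodamine fluorescence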
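Reaction rates are the 30-min fluorescence difference (ex 525, em 598 nm) in wells containing 15 nM Sfp, 5 uM rhodamine-CoA and 12.5 uM BHQ-2-YbbR at pH 7.6 with 10 mM MgCl2.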
NPSR antagonist: qHTS Assay for Antagonists of the Neuropeptide S Receptor: cAMP Signal Transduction; actives 1% (n = 220,000); Potency, µM (doses to about 38.3 µM), hits mostly inhibitors; CHO-NPSR cells, cAMP TR-FRET, antagonist mode; Q6W5P4; active = well fitted curve in the direction sought with a large enough effect; inconclusive = small, poorly fitted or top-dose-only effect, or another doubt; inactive = no such curve, though single readings can be large; an effect the other way counts as inactive or inconclusive; note: nearly all actives have a fitted effect of over 50% in size
ALDH1A1 block: qHTS Assay for Inhibitors of Aldehyde Dehydrogenase 1 (ALDH1A1); Potency, µM (series often up to 75.3 µM), most hits filed as inhibitors; actives 7.3% (n = 220,000); Aldehyde dehydrogenase 1A1 (Homo sapiens), P00352; AID 1030, 2008; Purified ALDH1A1, NADH fluorescence, propionaldehyde substrate
Target sequence (P00352 whole entry, looked up): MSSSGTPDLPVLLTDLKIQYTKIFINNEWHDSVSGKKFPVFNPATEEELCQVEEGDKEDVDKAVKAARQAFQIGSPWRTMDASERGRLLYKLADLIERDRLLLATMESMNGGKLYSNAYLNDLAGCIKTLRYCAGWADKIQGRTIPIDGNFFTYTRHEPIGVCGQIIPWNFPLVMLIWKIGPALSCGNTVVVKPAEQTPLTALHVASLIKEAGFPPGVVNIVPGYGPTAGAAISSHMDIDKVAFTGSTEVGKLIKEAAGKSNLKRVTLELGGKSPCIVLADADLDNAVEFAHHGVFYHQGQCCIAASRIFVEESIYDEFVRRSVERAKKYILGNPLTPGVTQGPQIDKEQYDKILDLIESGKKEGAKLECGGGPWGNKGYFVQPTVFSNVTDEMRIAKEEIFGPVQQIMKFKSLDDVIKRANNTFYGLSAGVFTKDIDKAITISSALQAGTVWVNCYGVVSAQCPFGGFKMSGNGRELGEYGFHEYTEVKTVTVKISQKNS
JMJD2E inh: qHTS Assay for Inhibitors of Human Jumonji Domain Containing 2E (JMJD2E); Lysine-specific demethylase 4E (Homo sapiens), B2RXH2; JMJD2E catalytic domain, FDH-coupled NADH fluorescence (FDH is formaldehyde dehydrogenase); Potency, µM (series often up to 57.1 µM), most hits filed as inhibitors; actives 1.6% (n = 230,000); AID 2147, 2009; note: nearly all actives have a fitted effect of over 50% in size
Hits are given with their value; 0 = inactive; ? = inconclusive; - = not tested or not shown; [ ] = dose if it differs, or a comment. Only some compounds are listed: those with a hit (about 8.5% of all), similar ones and a draw of the others. Unless noted, calls come from the whole dose curve; as a rule, active = well fitted inhibition curve with a large enough effect (not every such curve was filed as active); inconclusive = small, poorly fitted or top-dose-only effect, or another doubt; inactive = no such curve, though single readings can be large or run the other way.

SMILES	FBPA coupling cs	GoLoco inh red	Sfp inh	NPSR antagonist	ALDH1A1 block	JMJD2E inh
N=C1SC(CC(=O)Nc2ccc([N+](=O)[O-])cc2)C(=O)N1c1ccccc1 (configuration not stated)	0	0	0	0	?	0
Cc1ccnc(Cc2ccccc2)n1	0	-	0	-	-	-
COc1ccc2cc(OCC(=O)NNC(=O)Nc3ccc(F)cc3)ccc2c1	-	-	0	-	-	-
Cc1[nH]c2ccccc2c1[C@H]1[C@@H](CC#N)C1(C)C	-46.3	0	?	0	22.4µM	0
CC(C)(C)NC(=O)/C(=C\C=C\c1ccccc1)NC(=O)c1ccc([N+](=O)[O-])cc1	0	0	0	0	0	0
CN1CCN(c2ccc([N+](=O)[O-])cc2/C=N/NC(=O)c2cccc([N+](=O)[O-])c2)CC1	0	0	0	0	20µM	0
Nc1c(C(=O)Nc2ccccc2)c2nc3ccccc3nc2n1-c1ccc(O)cc1	0	0	0	0	-	?
O=C(c1cccnc1)N1CCN(Cc2ccccc2Br)CC1	0	0	50.1µM	0	0	?
CCn1cc(C(=O)OCC(=O)c2cc(C)n(-c3ccccc3)c2C)c(=O)c2ccc(C)nc21	0	0	?	0	0	0
Cn1c(O)c(N=N/C(=N/c2ccccn2)c2ccccn2)c2cc(Br)ccc21	-	-	-	-	14.1µM	-
CC(C)(C)n1nc2c(c1NC(=O)c1cc(Cl)ccc1[N+](=O)[O-])CS(=O)(=O)C2	0	-	0	-	-	-
COc1ccc(-n2c(SCC(=O)Nc3ccc4c(c3)OCO4)nc3c(c2=O)SCC3)cc1	0	0	0	0	?	0
Cc1ccc(N2C(=O)SC(Cc3ccccc3)C2=O)cc1 (configuration not stated)	0	0	22µM	0	-	?
COc1ccc(NC(=O)c2c(NC(=O)CNCc3ccco3)sc3c2CCC3)cc1	0	0	0	0	?	0
COc1ccc(OC)c(/C=N/N(CCC#N)C2=NS(=O)(=O)c3ccccc32)c1	0	-	0	-	-	-
Cc1noc(C)c1COC(=O)c1cnc(Cl)c(Cl)c1	0	0	0	0	0.56µM	0
Cc1cc(C)n(CCN(C)c2nc3nonc3nc2NC2CC2)n1	0	0	0	0	0	0
CCCn1c(O)c(C=Nc2ccccc2)sc1=S	0	0	0	0	14µM	0
CC1(C)Cc2c(cnn2-c2cccc(F)c2)C(NC(=O)c2ccc(=O)[nH]n2)C1 (configuration not stated)	-	-	0	-	-	-
CC(C)N1C(=O)S/C(=C/c2ccc3c(c2)n(C)c(=O)n3C)C1=O	0	0	0	0	8.9µM	0
COC(=O)C1=C(C)Nc2ccc(C)cc2S1	0	0	?	0	0	0
CCN(CC)C(=O)C1CCCN(Cc2ccc(OC)c(C)c2C)C1 (configuration not stated)	0	0	50.1µM	0	0	?
S=C(NCc1ccccc1)Nc1ccncc1	0	-	0	-	-	-
CCOC(=O)/C(C#N)=C/c1cc2ccccc2nc1N1CCOCC1	0	0	0	0	25.1µM	0
Cc1ccc(C)c(NS(=O)(=O)c2cc(C(=O)NCc3ccncc3)ccc2C)c1	0	-	0	-	-	-
SMILES	FBPA coupling cs	GoLoco inh red	Sfp inh	NPSR antagonist	ALDH1A1 block	JMJD2E inh
CNC(=S)Nc1sc2c(c1C(=O)OC)CCC2	0	0	0	0	?	?
N#C/C(=C/c1ccc(C(=O)O)cc1)C(=O)NCc1ccccc1	0	0	18µM	0	0	0
O=C(C1CCCN(S(=O)(=O)c2ccccc2)C1)N1CCCCC1 (configuration not stated)	0	-	0	-	-	-
Cc1cc(C)c(C#N)c(SCC(=O)N2CCN(Cc3ccccc3)CC2)n1	0	0	0	0	20µM	0
CC(C)N(CC#CCC(O)(c1ccccc1)C1CCCC1)CCO (configuration not stated)	0	0	20µM	0	28µM	0
CCCOc1ccc(N2C(=O)CC(SC(=NC)Nc3ccc(F)cc3)C2=O)cc1 (configuration not stated)	0	0	0	0	0	0
COCCn1nnnc1C(c1cc2cc(C)ccc2[nH]c1=O)N1CCCCCC1 (configuration not stated)	0	0	50.1µM	0	25.1µM	?
CC(=O)Nc1ccc(S(=O)(=O)NCc2nc(-c3ccccc3Cl)no2)cc1	0	-	0	-	-	-
Clc1ccccc1C1Nc2cccc3cccc(c23)N1	0	-	0	-	-	-
COc1ccc(-c2nc3c(c4c2C[C@H](c2ccccc2)OC4)CN(C(=O)c2cc(I)ccc2F)CC3)c(C)c1	0	0[14.2 µM]	0	-	1.1µM	0[11.4 µM]
Oc1c(Br)cc(Br)cc1/C=N/n1c(-c2ccccc2)n[nH]c1=S	0	-	?	-	-	-
O=C(Cn1nnc(-c2ccccc2-n2cnnn2)n1)NCc1ccccc1	0	0	0	0	10µM	0
O=C(CNc1ccc(Oc2ccccc2)cc1)N1CCOCC1	0	0	50µM	0	?	?
Cc1cccc(C(=O)NCCCNC(=O)c2cccnc2)c1	0	-	0	-	-	-
Cc1cccc(NC(=O)CC2S/C(=N/c3nccs3)N(C)C2=O)c1 (configuration not stated)	0	0	0	0	0	0
O=C(NCCc1ccccc1)c1ccc2nc(-c3ccco3)c(-c3ccco3)nc2c1	-37	0	25µM	?	?	?
Cc1ccc(/C=N/Nc2nc3ccccc3s2)o1	0	0	?	0	0	0
O=C1C2CC=CCC2C(=O)N1Cc1nnc(-c2ccccc2Br)o1 (configuration not stated)	0	0	0	0	-	0
O=C(/C=C/c1cccc([N+](=O)[O-])c1)NCCSCc1ccccc1Cl	0	0	0	0	12.6µM	0
CNC(=O)c1cc2c(cn1)[nH]c1ccccc12	0	0	0	0	?	?
O=C(Nc1cccc(S(=O)(=O)NC2=NCCCCC2)c1)c1cc(-c2ccco2)nc2ccccc12	0	0	5µM	0	?	?
O=C1CC(N2CCN(c3ccccc3)CC2)C(=O)N1c1ccc2c(c1)OCCO2 (configuration not stated)	0	0	0	0	0	0
COC(=O)C1C(O)=C(C(C)=Nc2cccc3ccccc23)C(=O)CC1(C)C (configuration not stated)	0	0	0	0	?	?
